# Data published in PubChem BioAssay (NCATS).
# Inconclusive results are not listed. Entries that show only a call come without a potency. The source made the active and inactive calls. Calls follow the shape of the dose curve; as a rule, active = well fitted cell-killing curve with a large enough effect; inconclusive = small, poorly fitted or top-dose-only effect, or effect the other way; inactive = flat fitted curve, though single readings scatter.
# Assay: qHTS of pediatric cancer cell lines to identify multiple opportunities for drug repurposing: Confirmatory screen for Rh18 cells (AID 1347125); also: nearly all actives have a fitted effect of over 55% in size
# Details: Rh18 rhabdomyosarcoma cells, viability; series mostly up to 45.9 µM
# From the text: Drug repurposing or repositioning has been offered as a strategy for drug development in oncology programs. This approach has special potential for childhood cancers and other rare or orphan diseases, where the expected return on new drug development has been a disincentive to pharmaceuticals.
# In this project we exploit the poly-pharmacology of drugs to discover new indications via phenotypic screening of a panel of 19 well-characterized cell lines derived from solid tumors seen in children and adolescents. The goal is to identify approved drugs with previously unrecognized anticancer properties that has the potential to reveal new mechanisms and biological processes involved in carcinogenesis or drug resistance. We employed a titration-based paradigm (quantitative high-throughput screening or qHTS), where all compounds were tested at multiple concentrations for their effect on cell viability. Concentration-response curves (CRCs) were derived directly from the primary screen, and both potency and efficacy values were used to identify compounds with robust bioactivity profiles. We screened the NIH Chemical Genomics Center (NCGC) Pharmaceutical Collection (NPC) and Mechanism Interrogation Plate (MIPE) small molecule collections of approved and investigational compounds against these cell lines; and measured metabolically active cells after 48 hours of compound treatment as a proxy for cell viability.
# Assay Submitter: Nathalia J. Martinez, National Center for Advancing Translational Sciences, National Institutes of Health, Rockville, MD, USA; email: natalia.martinez@nih.gov
# [1] Shen, M et al. Quantitative high-throughput phenotypic screening of pediatric cancer cell lines identifies multiple opportunities for drug repurposing. Oncotarget 2017 Dec 19;9(4):4758-4772. PMID 29435139.
# The cells were obtained from University of North Carolina (UNC), Pediatric Preclinical Testing Program (PPT), and Coriell Institute (CI).
# qHTS cell viability assay:
# Cells were assayed in growth media at a density of 500-1,000 cells/well. Five microliters of cells were dispensed into 1,536-well, white, solid-bottom, TC-treated plates (Greiner Bio One) using a multidrop dispenser and incubated at 37 degrees C, 5% CO2, under a humidified atmosphere for 5 hours. Twenty-three nanoliters of compounds and controls (neutral control DMSO or positive control bortezomib at final concentration of 2.3 µM) were subsequently transferred by Kalypsys pintool. For primary screens, the MIPE collection was tested at 11-point dilutions (final concentrations range from 0.78 nM to 46 µM) and the NPC collection at 8-point dilutions (final concentrations range from 0.59 nM to 46 µM). Compounds tested in follow-up screens were assayed at 11-point dilutions. Cells were incubated for 48 hours, followed by addition of 3 µL of CellTiter-Glo (Promega). After a 15 min incubation at room temperature, samples were analyzed for luminescence intensity using a ViewLux High-throughput CCD imager equipped with clear filters.
# Potency is read from the fitted curve at half-maximal effect.
row,SMILES,Potency
1,Cc1ccc(NC(=O)c2ccc(CN3CCN(C)CC3)cc2)cc1Nc1nccc(-c2cccnc2)n1,inactive
2,Clc1ccc(C(Cn2ccnc2)OCc2ccc(Sc3ccccc3)cc2)c(Cl)c1 (stereo unspecified),inactive
3,CCOc1cc(CC(=O)N[C@@H](CC(C)C)c2ccccc2N2CCCCC2)ccc1C(=O)O,inactive
4,Nc1ncn([C@H]2C[C@H](O)[C@@H](CO)O2)c(=O)n1,inactive
5,O=C(CCc1ccc(O)cc1)c1c(O)cc(O)cc1O,inactive
6,CC1(C)C(=O)N(CCN2CCC(C(=O)c3ccc(F)cc3)CC2)c2ccccc21,inactive
7,O=C(NCC1CCCCN1)c1cc(OCC(F)(F)F)ccc1OCC(F)(F)F (stereo unspecified),inactive
8,CS(=O)(=O)OCCCCOS(C)(=O)=O,inactive
9,O=C1c2c(O)cc(O)cc2OC(c2ccc(O)c(O)c2)C1O (stereo unspecified),inactive
10,CCCOc1ccc2nc(NC(=O)OC)[nH]c2c1,inactive
11,CC(C)C[C@H](NC(=O)[C@H](Cc1ccccc1)NC(=O)c1cnccn1)B(O)O,0.0465 µM (active)
12,CCCCc1ccc2nc(NC(=O)OC)[nH]c2c1,8.27 µM (active)
13,Oc1ccc(-c2nc(-c3ccc(F)cc3)c(-c3ccncc3)[nH]2)cc1,23.3 µM (active)
14,COc1cc(C(C)=O)ccc1OCCCN1CCC(c2noc3cc(F)ccc23)CC1,inactive
15,CC[C@]1(O)C[C@H]2CN(CCc3c([nH]c4ccccc34)[C@@](C(=O)OC)(c3cc4c(cc3OC)N(C=O)[C@H]3[C@@](O)(C(=O)OC)[C@H](OC(C)=O)[C@]5(CC)C=CCN6CC[C@]43[C@@H]65)C2)C1,inactive
16,CN(C)c1ccc2nc3ccc(=[N+](C)C)cc-3sc2c1,6.57 µM (active)
17,Clc1ccc(C(Cn2ccnc2)OCc2ccsc2Cl)c(Cl)c1 (stereo unspecified),14.7 µM (active)
18,C[C@]12CCC(=O)C=C1CC[C@@H]1[C@H]2[C@@H](O)C[C@@]2(C)[C@H]1CC[C@]2(O)C(=O)CO,inactive
19,Nc1nc(Cl)nc2c1ncn2[C@H]1C[C@H](O)[C@@H](CO)O1,inactive
20,CC(S)C(=O)NCC(=O)O (stereo unspecified),inactive
21,CN(C)c1ccc(O)c2c1C[C@H]1C[C@H]3[C@H](N(C)C)C(=O)C(C(N)=O)=C(O)[C@@]3(O)C(=O)C1=C2O,inactive
22,Cc1nc(Nc2ncc(C(=O)Nc3c(C)cccc3Cl)s2)cc(N2CCN(CCO)CC2)n1,0.208 µM (active)
23,CCN(CCO)CCCC(C)Nc1ccnc2cc(Cl)ccc12 (stereo unspecified),inactive
24,Nc1nc(OCc2ccccc2)c2[nH]cnc2n1,inactive
25,C=C(c1ccc(C(=O)O)cc1)c1cc2c(cc1C)C(C)(C)CCC2(C)C,inactive
26,CCN(CC)CCOc1ccc(Nc2ncc3cc(-c4c(Cl)cccc4Cl)c(=O)n(C)c3n2)cc1,14.7 µM (active)
